Where “and” joins values, the source holds several entries; their conditions need not be identical. Identical values can stand only once. Among all 420,000 compounds or so, about 64,000 (15%) were called active. Another 27% or so got no clear call; they are omitted. The list is a sample of the results. Values without a mark were called inactive. The call rests on the fitted dose curve; in most records, active means well fitted inhibition curve with a large enough effect; inconclusive means small, poorly fitted or top-dose-only effect; inactive means flat fitted curve, though single readings scatter.
Experiment: qHTS for Inhibitors of human tyrosyl-DNA phosphodiesterase 1 (TDP1): qHTS in cells in absence of CPT; further: nearly all actives have a fitted effect of over 55% in size
Conditions: DT40 Tdp1-/- hTDP1 cells, no CPT, ATP luminescence, 48 h; activity change, negative = growth inhibition: at 46.2 µM (top of the series)
Summary of the method: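 Compound effects on proliferation are scored in DT40 Tdp1-/-;hTDP1 cells in the absence of CPT. ATP levels (CellTiter-Glo luminescence) are recorded after a ≥48 hr, 37 °C incubation.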
On the % scale 0 is the no-effect control and ±100 the full control effect; potency means the concentration at half of the fitted maximal effect.

SMILES | activity change, negative = growth inhibition | Potency
Nc1ccc(Oc2ccc(Cl)cc2)cc1 | -10.6% | –
COc1cc(/C=C2\SC(=S)N(Nc3ncc(C(F)(F)F)cc3Cl)C2=O)cc(OC)c1OC | -14.7% | –
COc1cccc2cc(C(C)N(CCCN3CCOCC3)C(=O)Nc3ccc(Cl)cc3)oc12 (centres undefined) | – | 23.1 µM (active)
CCN(CC)CC(=O)Nc1nn(-c2ccccc2)nc1C(N)=O | 1.58% | –
Cc1ccnc(Nc2nc3ccccc3s2)n1 | – | inactive
COCCCNC(=O)Cn1c(=O)n(Cc2ccccc2Cl)c(=O)c2cc(OC)c(OC)cc21 | -12.9% | –
O=C(CNCc1ccco1)Nc1cc(S(=O)(=O)N2CCOCC2)ccc1N1CCCC1 | -0.457% | –
CC1(C)Cc2cccc(OCC(N)=O)c2O1 | 8.49% | –
COc1cc(NC(=O)CSC(=S)N2CCCC2)c(OC)cc1Cl | – | 14.6 µM (active)
NC(=O)c1ccc(NC(=O)COC(=O)c2ccc([N+](=O)[O-])cc2)cc1 | 23.4% | –
Cc1cc(=O)oc2c1c(C)nn2-c1ccc(Cl)cc1 | -23.9% | –
COc1cc(CNC(=O)c2cc3n(n2)CCCN(Cc2cccc(F)c2)C3=O)cc(OC)c1OC | – | 20.6 µM (active)
Cc1ccc(-n2cc3ccc([N+](=O)[O-])cc3n2)cc1 | – | 16.4 µM (active)
O=C(NC(c1ccc(Cl)cc1)c1cnccn1)C1CCN(Cc2ccc(Cl)cc2)CC1 (centres undefined) | – | 20.6 µM (active)
CC(C)NC(=O)/C(C#N)=C\c1ccc(N(C)C)c(Br)c1 | -16.7% | –
CCCn1c2ccccc2c2cnn(CC(=O)NCCCN3CCCCC3CC)c(=O)c21 (centres undefined) | -69.4% | –
C[n+]1cc(-c2ccccc2)oc1-c1ccccc1 | -10.1% | –
CCOC(=O)c1cc2c(=O)n3ccccc3nc2n(CCCOC)c1=NC(=O)C(C)Oc1ccccc1 (centres undefined) | -24.7% | –
Cc1cccc(N(CC(O)CN(C)C)S(=O)(=O)c2ccccc2)c1 (centres undefined) | -22.2% | –
Cc1ccc(C)c2[nH]c(=O)c(CCNC(=O)CC(C)C)cc12 | 2.3% | –
CCNC(=O)NC(=O)C(C)OC(=O)C1CCN(S(=O)(=O)c2ccccc2F)CC1 (centres undefined) | -0.61% | –
N#Cc1ccc(C(=O)Nc2nc(-c3cccs3)c(C(=O)C(F)(F)F)s2)cc1 | – | 1.3 µM (active)
CC(=O)Nc1ccc(S(=O)(=O)Nc2nc(-c3ccc(C(C)(C)C)cc3)cs2)cc1 | – | inactive

SMILES | activity change, negative = growth inhibition | Potency
O=c1n(Cc2cccc(C(F)(F)F)c2)c2ccccc2c2nc(-c3ccccc3)nn12 | – | 25.9 µM (active)
CC(=O)NC(CC(=O)Nc1ccc(S(=O)(=O)N2CCOCC2)cc1)c1ccccc1 (centres undefined) | -0.105% | –
CCOC(=O)N1CCC(NC(=O)Cc2cn(C)c3ccccc23)CC1 | -10.6% | –
Cc1nc(SCc2ccc(F)cc2)c([N+](=O)[O-])[nH]1 | -10.3% | –
CCCN(CC(=O)Nc1ccccc1C)C(=O)c1ccc(OCC(=O)N2CCOCC2)c(OCC)c1 | -3.18% | –
O=C(Nc1ccn(Cc2ccccc2)n1)c1n[nH]c([N+](=O)[O-])c1Cl | -23.2% | –
CCCCCN1CC(O)=C(c2nc(-c3ccc(Cl)cc3)cs2)C1=N | -0.478% | –
COc1ccc(C)c(Cn2c(-c3nonc3N)nc3ccccc32)c1 | – | 2.31 µM (active)
CCCn1c(=O)c2ccccc2n2c(SCC(=O)/C(C#N)=C(\C)N)nnc12 | -25.6% | –
CCn1c(=S)[nH]c2cc(S(=O)(=O)N3CCOCC3)ccc21 | -10.9% | –
Cc1cc(C(=O)Nc2c(C)nn(Cc3ccccc3)c2C)on1 | 3.16% | –
CC1CC(=O)N(CC(=O)Nc2cccc(Cl)c2)c2ccccc2S1(=O)=O (centres undefined) | -4.87% | –
O=C(CCc1nnc2ccc(NCCCN3CCCC3=O)nn12)NCc1ccccc1Cl | -18.4% | –
Cc1nc(SCC(=O)N2CCN(c3ccccc3)CC2)[nH]c(=O)c1C | -8.2% | –
COc1ccc(N/N=C2/CCCCC2=O)cc1 | -3.32% | –
CC(Sc1nc2c([nH]c3ccccc32)c(=O)n1C)c1ccccc1 (centres undefined) | – | 18.4 µM (active)
Cc1cc(Cl)c(S(=O)(=O)NCc2cccnc2)cc1OCC(N)=O | -3.14% | –
COc1cc(C(=O)N2CCN(C)CC2)cc(OC)c1OC | 9.62% | –
CCc1nnc(NC(=O)c2cc(S(=O)(=O)N3CCN(CC)CC3)ccc2Cl)s1 | 13.7% | –
COc1ccc(NC(=O)CNC(=O)Cc2ccccc2)cc1OC | -1.15% | –
CCN(C(=O)Cc1c(C(=O)O)n(CC)c2ccccc12)c1ccccc1C | -6.5% | –
COc1ccccc1/C=C/C(=O)NC1CC2CCC1C2 (centres undefined) | -20.8% | –
CCOc1cccc(/C(O)=C2/C(=O)C(=O)N(CCOC)C2c2ccncc2)c1 (centres undefined) | -0.467% | –

SMILES | activity change, negative = growth inhibition | Potency
Cc1nn(-c2ccccc2)c(=O)c2noc(C)c12 | -18.1% | –
CC(C)NC(=O)CSc1nnc(COc2ccccc2Cl)o1 | 0.313% | –
Cn1c2ccccc2c(=O)c2c(O)cccc21 | -24.6% | –
CC(=O)Cc1nsc(NC(=O)c2ccc(Cl)cc2Cl)n1 | -8% | –
O=c1cccc(-c2ccc(Br)cc2)o1 | -3.89% | –
Cc1cccc(C(=O)NCCCN(C)CCCNC(=O)c2cccc(C)c2)c1 | -2.23% | –
Cc1ccc(NC(=O)NC(=O)N(C2CCCCC2)S(=O)(=O)c2ccccc2)cc1 | -29.9% | –
Cc1ccc(F)cc1NC(=O)c1ccc2c(c1)OCO2 | -16.7% | –
C=CCOc1ccc(/C=C/C(=O)OCC(=O)NCC2CCCO2)cc1 (centres undefined) | – | inactive
CCn1c(CNC(=O)c2ccc(OC)c(OC)c2)nnc1SCC(=O)Nc1ccccc1 | 15.1% | –
CC(C)(C)NC(=O)Cn1cnc2cc([N+](=O)[O-])ccc2c1=O | 1.61% | –
COc1ccc(C(=O)c2oc3ccccc3c2NC(=O)COc2cccc(C)c2)cc1 | -5.81% | –
Cc1nc2ccccc2n1CC(=O)N/N=C/c1cccnc1 | 21.9% | –
Cc1ccc(-n2c(CNc3ccc(F)cc3)nnc2SCC(=O)N2CCOCC2)cc1 | -29.1% | –
Cc1nn(Cc2ccc(F)cc2)c(C)c1NC(=O)c1noc2c1CCc1ccccc1-2 | – | 18.4 µM (active) and 16.4 µM (active)
Cc1cc(OCc2ccc(C(=O)Nc3ccc(C(=O)O)cc3)o2)ccc1Cl | -17.3% | –
Cc1ccc(C(=O)COC(=O)CCN2C(=O)C3C4CC(C(Br)C4Br)C3C2=O)cc1 (centres undefined) | 2.81% | –
Cc1cc(C)cc(CN2CCc3nnc(C(NS(C)(=O)=O)C(C)C)n3CC2)c1 (centres undefined) | -16.9% | –
CCc1cc(=O)oc2cc(OCC(=O)N3CCCc4ccccc43)ccc12 | -0.399% | –
Cc1ccc(NC(=S)NCc2ccccc2Cl)c(C)c1 | – | 20.6 µM (active)
Cc1onc(-c2ccccc2Cl)c1C(=O)OCc1nnc(-c2ccccc2)o1 | – | 23.1 µM (active)
CN(C)CCOc1ccc(Cl)cc1C(C)(C)C | -29% | –
CCCCCC(=O)N1C[C@H](O)[C@@H](n2cc(COC(=O)c3ccccc3)nn2)C[C@@H]1c1ccc(C)cc1 | – | 0.82 µM (active)
